Data as given in PubChem BioAssay AID1835 (Johns Hopkins Ion Channel Center, 2009).
The whole screen tested about 2,400 compounds, of which about 750 (31%) were called active. The list shows a part of the results. Unmarked numbers belong to inactive results.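 Rule for the calls: active = median signal gain over dofetilide-blocked control wells reaching their mean plus 3 SD, so readout 1 at least 0; inactive = the rest.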

The compounds below were run against Voltage-gated inwardly rectifying potassium channel KCNH2 (Homo sapiens) (UniProt Q12809) (assay: modulators restoring hERG flux under dofetilide – cell-based, thallium flux, duplicate retest, dofetilide IC70, confirmation (AID 1835)). Conditions: hERG cell line, FluxOR thallium flux, dofetilide-blocked; at 10 µM; hits give high values.
Sequence of Voltage-gated inwardly rectifying potassium channel KCNH2 (Homo sapiens) (Q12809 whole entry, looked up): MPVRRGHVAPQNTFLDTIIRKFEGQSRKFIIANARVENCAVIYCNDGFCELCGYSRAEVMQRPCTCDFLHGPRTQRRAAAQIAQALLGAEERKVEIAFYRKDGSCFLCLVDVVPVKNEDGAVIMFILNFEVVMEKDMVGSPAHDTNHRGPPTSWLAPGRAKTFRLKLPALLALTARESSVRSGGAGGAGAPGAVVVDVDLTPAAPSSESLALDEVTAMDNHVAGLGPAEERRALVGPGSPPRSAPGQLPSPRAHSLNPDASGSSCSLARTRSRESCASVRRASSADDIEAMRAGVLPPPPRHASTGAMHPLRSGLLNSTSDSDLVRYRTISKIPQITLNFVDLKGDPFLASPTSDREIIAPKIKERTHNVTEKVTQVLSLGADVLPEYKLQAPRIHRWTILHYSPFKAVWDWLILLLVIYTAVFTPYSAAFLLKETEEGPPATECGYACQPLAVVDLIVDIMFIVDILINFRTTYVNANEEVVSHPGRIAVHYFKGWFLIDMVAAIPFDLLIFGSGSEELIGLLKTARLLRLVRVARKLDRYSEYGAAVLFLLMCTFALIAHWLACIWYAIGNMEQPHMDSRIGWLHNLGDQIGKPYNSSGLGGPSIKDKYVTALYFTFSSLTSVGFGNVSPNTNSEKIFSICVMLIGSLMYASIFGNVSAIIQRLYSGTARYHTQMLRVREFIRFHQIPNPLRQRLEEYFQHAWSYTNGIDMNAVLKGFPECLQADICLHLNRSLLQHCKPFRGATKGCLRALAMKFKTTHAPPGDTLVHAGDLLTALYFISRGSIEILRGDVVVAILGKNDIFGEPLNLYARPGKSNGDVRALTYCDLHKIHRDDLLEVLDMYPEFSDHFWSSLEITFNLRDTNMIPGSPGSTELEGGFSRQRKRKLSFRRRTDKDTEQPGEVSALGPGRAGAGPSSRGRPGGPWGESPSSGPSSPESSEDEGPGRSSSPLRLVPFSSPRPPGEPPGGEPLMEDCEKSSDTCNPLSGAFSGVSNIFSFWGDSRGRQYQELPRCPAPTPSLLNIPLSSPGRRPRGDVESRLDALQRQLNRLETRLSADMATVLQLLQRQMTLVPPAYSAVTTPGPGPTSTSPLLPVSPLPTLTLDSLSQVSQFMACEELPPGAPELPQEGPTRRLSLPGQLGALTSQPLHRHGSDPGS
`CC1=NNC(=O)C1CC(=O)N/N=C/C=C/c1ccccc1` (stereo unspecified) gave an activity increase over dofetilide control, less the hit threshold of -18%.
In the case of `CSc1ccc(CNc2nc3ccccc3n3cnnc23)cc1`, the activity increase over dofetilide control, less the hit threshold is reported as -20%.
`Cc1ccc(Cl)cc1NC(=O)COC(=O)c1ccccc1O` showed an activity increase over dofetilide control, less the hit threshold of -10%.
With `N=C1S/C(=C\c2ccco2)C(=O)N1c1nccs1` the activity increase over dofetilide control, less the hit threshold was -24%.
For `CCOc1ccc(NC(=S)NC(=O)c2ccco2)cc1`, the activity increase over dofetilide control, less the hit threshold was 10% (active).
Work on `Clc1ccc(N=NN2CCOCC2)cc1` yielded an activity increase over dofetilide control, less the hit threshold of -8%.
`COc1ccc(CNC(=O)C2CCCN2)cc1OC` (stereo unspecified) showed an activity increase over dofetilide control, less the hit threshold of -14%.
In the case of `S=C(N/N=C/c1cccc2ccccc12)Nc1cccc(Cl)c1`, the activity increase over dofetilide control, less the hit threshold is reported as -8%.
For `CCc1cccc2c1NC(=O)C2(O)CC(=O)c1cccs1` (stereo unspecified), the activity increase over dofetilide control, less the hit threshold was -11%.
`CC(=O)c1c(N2CCCC2)[nH]c(-c2ccccc2)nc1=S` was tested, and the activity increase over dofetilide control, less the hit threshold was -1%.
With `COc1cccc(C2C3=C(N=c4s/c(=C\c5ccc(OCC(=O)O)cc5)c(=O)n42)c2ccccc2CC3)c1` (stereo unspecified) the activity increase over dofetilide control, less the hit threshold was -29%.
`CCOc1cc(NC(=S)N2CCC(C(N)=O)CC2)c(C(=O)OC)cc1OCC` gave an activity increase over dofetilide control, less the hit threshold of -4%.
`N#Cc1c2n(c3c(=O)n(Cc4ccc(Cl)cc4)cnc13)CCCC2` gave an activity increase over dofetilide control, less the hit threshold of -14%.
With `COc1ccc(NC(=O)CN2C(=O)S/C(=C/c3cccn3-c3ccc(C(=O)O)cc3)C2=O)cc1` the activity increase over dofetilide control, less the hit threshold was 94% (active).
In the case of `Cc1ccc(-c2nc(CSCC(=O)N3CCOCC3)c(C)o2)cc1`, the activity increase over dofetilide control, less the hit threshold is reported as -9%.
In the case of `COC(=O)CNc1nc(Cl)nc(Nc2ccc(C)cc2)n1`, the activity increase over dofetilide control, less the hit threshold is reported as -7%.
`Cc1ccc(C(=O)NC(=S)N(C)C2CCCCC2)cc1` was tested, and the activity increase over dofetilide control, less the hit threshold was 27% (active).
`O=C(O)c1cc(-c2cccc([N+](=O)[O-])c2)n[nH]1` was tested, and the activity increase over dofetilide control, less the hit threshold was -14%.
In the case of `Cc1ccc(C(=O)NC2CCC(C)CC2)o1` (stereo unspecified), the activity increase over dofetilide control, less the hit threshold is reported as -23%.
For `C=CCn1c(O)c(N=NC(=S)Nc2ccc(OC)cc2)c2ccccc21`, the activity increase over dofetilide control, less the hit threshold was 4% (active).
In the case of `COc1ccc(/C=C/C(=O)Nc2ccccc2C(=O)O)cc1`, the activity increase over dofetilide control, less the hit threshold is reported as 5% (active).
Compound `O=C(N/N=C/C(Cl)=C/c1ccc([N+](=O)[O-])cc1)C(=O)Nc1ccc(C(=O)O)cc1` has an activity increase over dofetilide control, less the hit threshold of -13%.
Work on `COC(=O)c1ccc(Oc2ccc(S(=O)(=O)N3CCCCC3)cc2N)cc1` yielded an activity increase over dofetilide control, less the hit threshold of -12%.
Work on `O=C(CCc1nc(-c2ccccc2)no1)N1CCCC1` yielded an activity increase over dofetilide control, less the hit threshold of -20%.
`O=C(c1ccc(C(F)(F)F)cc1)C1CCCN(C(=O)CCc2ccncc2)C1` (stereo unspecified) gave an activity increase over dofetilide control, less the hit threshold of -7%.
With `COc1ccc(C(=O)NNC(=O)C(=O)Nc2ccc(C)cc2)cc1` the activity increase over dofetilide control, less the hit threshold was 30% (active).
With `Cc1cc(NC(=O)Cn2c(=O)n(Cc3ccccc3)c(=O)c3ccccc32)no1` the activity increase over dofetilide control, less the hit threshold was -7%.
Compound `CC(NC(=O)CCNC(=O)c1ccco1)c1ccc(F)cc1` (stereo unspecified) has an activity increase over dofetilide control, less the hit threshold of -5%.
`O=C(Nc1ccccc1C(=O)O)c1cccc(NC(=O)c2ccccc2Br)c1` was tested, and the activity increase over dofetilide control, less the hit threshold was -5%.
For `CCOc1ccc(/C=C2/SC(=O)NC2=S)cc1`, the activity increase over dofetilide control, less the hit threshold was 92% (active).
With `CCCCn1c(=S)[nH]c2ccccc2c1=O` the activity increase over dofetilide control, less the hit threshold was 3% (active).
Compound `COc1ccc(NC(=O)c2ccc(NC3=NC4CS(=O)(=O)CC4S3)cc2)cc1` (stereo unspecified) has an activity increase over dofetilide control, less the hit threshold of -17%.
For `CSC(=S)N/N=C(\C)c1ccccc1`, the activity increase over dofetilide control, less the hit threshold was 35% (active).
`CCc1nnc(NC(=O)c2c(C)nn(-c3ccccc3)c2Cl)s1` showed an activity increase over dofetilide control, less the hit threshold of -16%.
`CCC1(C(=O)O)NC(c2cc(OC)ccc2O)C2C(=O)N(Cc3ccccc3)C(=O)C21` (stereo unspecified) was tested, and the activity increase over dofetilide control, less the hit threshold was -18%.
`CCC1Nc2ncnc(N3CCOCC3)c2N(Cc2ccc(C)cc2)C1=O` (stereo unspecified) gave an activity increase over dofetilide control, less the hit threshold of -16%.
With `Cc1sc2nc(CN3CCOCC3)[nH]c(=S)c2c1C` the activity increase over dofetilide control, less the hit threshold was 92% (active).
`CCCCCN(C(=O)CCC(=O)OC(C)C(=O)c1ccccc1)c1c(N)n(CCCC)c(=O)[nH]c1=O` (stereo unspecified) gave an activity increase over dofetilide control, less the hit threshold of -16%.
`CN(C)C(=O)c1cc(C(=O)c2ccc(Cl)cc2Cl)c[nH]1` gave an activity increase over dofetilide control, less the hit threshold of -4%.
`O=c1[nH]c(C(Cl)(Cl)Cl)nc2ccc3ccccc3c12` was tested, and the activity increase over dofetilide control, less the hit threshold was 4% (active).
`Cc1ccc(OCCC(=O)OC(C)C(=O)Nc2ccc(Cl)cn2)cc1` (stereo unspecified) gave an activity increase over dofetilide control, less the hit threshold of -11%.
For `CCCCN(CCCC)C(=S)NC(=O)c1ccccc1Cl`, the activity increase over dofetilide control, less the hit threshold was 83% (active).
Work on `COc1ccccc1NC1=C(NC(C)=O)C(=O)c2ccccc2C1=O` yielded an activity increase over dofetilide control, less the hit threshold of -7%.
For `C/C(=N\NC(=O)c1cc2ccccc2cc1O)c1ccccn1`, the activity increase over dofetilide control, less the hit threshold was -10%.
`CC(C)=CC(=O)OCC(=O)Nc1ccc(SC(F)F)cc1` was tested, and the activity increase over dofetilide control, less the hit threshold was -16%.
With `CC(=O)Cn1c(=O)c2c(nc3n2CCCN3Cc2ccccc2)n(C)c1=O` the activity increase over dofetilide control, less the hit threshold was -13%.
For `CON/C=N/C(=S)Nc1ncc(C(F)(F)F)cc1Cl`, the activity increase over dofetilide control, less the hit threshold was 65% (active).
For `COc1ccc(NC(=O)C(=O)NNC(=O)COc2ccc(Cl)cc2)c(OC)c1`, the activity increase over dofetilide control, less the hit threshold was 30% (active).
`O=C(NC(=S)Nc1nc2ccccc2s1)c1ccco1` gave an activity increase over dofetilide control, less the hit threshold of -3%.
In the case of `O=C(NN1C(=O)C2C(c3ccccc3)C=CC(c3ccccc3)C2C1=O)c1cccc(Br)c1` (stereo unspecified), the activity increase over dofetilide control, less the hit threshold is reported as -54%.
`O=C1CC(N2CCN(c3ccccc3Cl)CC2)C(=O)N1c1ccc(F)cc1` (stereo unspecified) showed an activity increase over dofetilide control, less the hit threshold of -10%.
